This excerpt belongs to a sample that is enriched for hits.
ST2 inh: IL1RL1 inhibition; Q01638; AID 1259354; AlphaLISA ST2-Fc/biotin-IL-33 interaction, 1 h; 78,000 compounds, 2.3% hits; inhibition, % for hits at 17 µM; in the data active = inhibition above about 30%
Target sequence (Q01638 whole entry, looked up): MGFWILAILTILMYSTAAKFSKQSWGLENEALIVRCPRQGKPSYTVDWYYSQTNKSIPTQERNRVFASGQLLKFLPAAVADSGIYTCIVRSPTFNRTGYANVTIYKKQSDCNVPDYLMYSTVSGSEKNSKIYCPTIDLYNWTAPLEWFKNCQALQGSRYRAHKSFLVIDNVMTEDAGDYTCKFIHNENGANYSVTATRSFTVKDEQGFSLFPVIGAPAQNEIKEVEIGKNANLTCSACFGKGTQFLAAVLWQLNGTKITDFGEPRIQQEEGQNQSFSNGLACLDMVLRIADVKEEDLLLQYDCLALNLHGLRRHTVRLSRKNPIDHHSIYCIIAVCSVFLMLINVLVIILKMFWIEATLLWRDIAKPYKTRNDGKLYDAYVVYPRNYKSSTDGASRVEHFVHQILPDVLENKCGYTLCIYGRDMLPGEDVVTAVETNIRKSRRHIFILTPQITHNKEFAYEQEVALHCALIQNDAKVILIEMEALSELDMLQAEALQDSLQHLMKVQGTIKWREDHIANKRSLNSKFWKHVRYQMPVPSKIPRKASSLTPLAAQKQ
Numbers without * were called inactive; i = inactive; ! = not confirmed by another sample.

SMILES	ST2 inh
CC1=C(C(N)=O)C(c2cccc(F)c2)n2nc(SCc3ccccc3)nc2N1 (stereo not given)	32%*!
Cc1ccc2c(c1)c(=O)c(C(=O)N1CCCC(O)(CN(C)C)CC1)cn2C (stereo not given)	i
C[C@@H]1C(=O)O[C@H]2[C@H]1CC[C@@]1(C)Cc3sc(Nc4cccnc4)nc3[C@@H](C)[C@H]21	36%*
O=C(O)c1cccc2c1NC(c1ccc(F)cc1)C1CC=CC21 (stereo not given)	50%*
COc1cc(CN2CCN(Cc3ccccc3)CC2)c([N+](=O)[O-])cc1OC	i
CC(CCN1CCCC1CO)c1ccccc1 (stereo not given)	i
c1ccc2sc([C@H]3CCNC3)nc2c1	32%*
CC(=O)N1N=C(c2ccc(F)cc2)Cn2c1nc1c2c(=O)n(C)c(=O)n1C	55%*
CC(=O)N(CN1C(=O)c2ccc(Br)cc2C1=O)c1ccc(OCc2ccccc2)cc1	i
COc1ccc(OCC(=O)O)cc1	i
N#Cc1c(-c2ccccc2)cc(-c2cccs2)nc1Br	i
O=c1[nH]c2ccc(S(=O)(=O)Nc3ccc(C(F)(F)F)cc3)cc2[nH]c1=O	i
Cc1ccccc1CSc1c[nH]c2ccccc12	i
N#C/C(=C\c1ccccc1)c1nc(-c2ccccc2)cs1	65%*
COc1ccc2c(C)c(C(=O)O)oc2c1	i
COCCN(CCOC)c1ncnc2c1cnn2-c1ccc(OC)cc1	i
COc1cc(OC)cc(C(=O)N2CCN=C2SCc2ccc(Cl)cc2)c1	i
CCOc1ccc(OCCCCN2CCN(C)CC2)cc1	i
COc1ccc(-n2nc(C(=O)O)c3ccccc3c2=O)c(OC)c1	i
CCNc1ccc(Br)cc1-c1nc2ccccc2n(CC)c1=O	77%*
COc1ccc(C(=O)N2CCC(C(=O)N3CCC(Cc4ccccc4)CC3)CC2)cc1	i
C=CCn1c(C)nc2c(sc3nc4c(cc32)COC(C)(C)C4)c1=O	i
Cc1cccn2c(=O)c3cc(C(=O)Nc4ccc(F)cc4)n(C)c3nc12	i
O=[N+]([O-])c1cccc(-c2nc(N3CCOCC3)c3ccccc3n2)c1	i
CCOc1ccccc1NS(=O)(=O)c1cc([N+](=O)[O-])ccc1C	i
SMILES	ST2 inh
Cc1ccc(N2C(=O)S/C(=C\c3ccccc3)C2=O)cc1	i
Cc1c(O)ccc2c(=O)c(Oc3ccccc3)coc12	i
COc1ccc(C2=Cc3cc(OC)c(OC)cc3/C(=C/c3ccc(OC)c(OC)c3)O2)cc1	i
CSCc1ccc(C(=O)N(C)C2CCCN(C3Cc4ccccc4C3)C2)o1 (stereo not given)	i
CCCC(C)NC(=O)c1ccccc1F (stereo not given)	i
COc1ccc(NC2CC(=O)N(c3cccc(Cl)c3)C2=O)cc1 (stereo not given)	i
Cc1cc(C)n(-c2ccc3cccc([N+](=O)[O-])c3n2)n1	i
CCN(CC)C(=O)Cn1cnc2sc(C(=O)N3CCN(c4ccccc4)CC3)c(C)c2c1=O	i
O=C(Nc1cccc(OC(=O)c2cccs2)c1)c1cccs1	i
CCc1nc(NCCN(CC)CC)c(C#N)c2c1CCCC2	i
Cc1ccc(/C=C2\NC(=O)N(Cc3ccc(Cl)cc3)C2=O)cc1[N+](=O)[O-]	i
CC(=O)c1sc2c(c1C)c(=O)n(-c1ccc(Cl)cc1)c(=O)n2CC(=O)NCc1ccco1	i
COc1ccc(C(=O)NCC(=O)O)cc1	i
CC(=O)Nc1ccc(S(=O)(=O)NCCn2ccc3ccccc32)cc1	i
O=C(NCC1=CCCCC1)c1ccc2c(c1)ncn2CCO	i
O=C(O)CC1(c2ccccc2)C(=O)c2ccccc2C1=O	i
O=C(C1c2ccccc2Oc2ccccc21)N1CCN=C1SCc1ccccc1	i
COc1cccc(C(=O)Nc2nnc(N=Cc3ccc([N+](=O)[O-])s3)s2)c1	i
CC1(C)CC(=O)C2=C(C1)Nc1ccccc1N(C(=O)Cc1ccc(Cl)cc1)C2c1ccco1 (stereo not given)	i
O=C(O)c1ccc(O)c(C=Nc2ccc(Br)cc2)c1	i
Cc1cccc(-n2c(C)nc3c(cnn3-c3ccccc3Cl)c2=O)c1	i
COc1cccc(CNc2ccc3c(c2)ncn3C)c1OC	i
COc1ccccc1N1CCN(S(=O)(=O)c2cccc3nonc23)CC1	i
CCOC=NC1=C(C#N)C(c2ccc(Cl)cc2)C2=C(CC(C)(C)CC2=O)O1 (stereo not given)	79%*
COc1ccc(NC(=O)N[C@H]2C[C@@H](c3nc(-c4ccc(OC)cc4)no3)N(C)C2)cc1	i
SMILES	ST2 inh
CN(Cc1n[nH]c2c1CCC2)c1nccc(CCC(F)(F)F)n1	i
N#Cc1ccccc1-c1nc2c3c(c(N)ccc3n1)C(=O)c1ccccc1-2	42%*
CCOC(=O)C1(CCOC)CCN(Cc2ccc(N(C)c3ccccc3)cc2)CC1	i
Oc1oc(-c2ccccc2)nc1C=Nc1cccc(C(F)(F)F)c1	i
Cc1ccc(NCN2C(=O)c3ccccc3C2=O)c(C)c1	i
Cc1c(Cl)c([N+](=O)[O-])nn1CCCC(=O)NCc1cccs1	i
CC1CCN(C(=O)CSC2=NN3CCCC(=O)N=C3S2)CC1	i
O=C(Nc1ccc([N+](=O)[O-])cc1)c1cc(I)ccc1Cl	i
COc1cc(S(=O)(=O)Nc2cnc3ccccc3c2)ccc1Cl	i
Cc1cc(N2CCN(c3cc(N4CCN(CCO)CC4)ccc3[N+](=O)[O-])CC2)c2ccccc2n1	i
Cc1ccc([C@@H]2Nc3c(F)cccc3[C@@H]3C=CC[C@@H]32)cc1	i
Cc1ccn2c(NC(=O)c3ccccc3F)c(-c3ccccc3)nc2c1	i
COc1ccc(C2=CC(=O)Nc3ccccc3S2)cc1	i
COC(=O)c1cccc(NC(=S)N[C@H]2CO[C@H]3[C@@H]2OC[C@H]3OC(=O)Nc2ccc(C(C)C)cc2)c1	68%*
COc1ccc(OC)c(CNC(=O)CC2C(=O)NCCN2Cc2cccc(F)c2F)c1 (stereo not given)	i
COc1ccccc1-c1nc(C(N)=O)c2c(n1)n(-c1ccc(C)c(C)c1)c(=O)n2Cc1ccccc1	i
Oc1c(C=NC2CCCCC2)[nH]c2ccc(Br)c(Cl)c12	45%*
CCn1c(C2CCCNC2)nn(CCCn2cnnn2)c1=O (stereo not given)	i
O=C(c1ccc2c(c1)C1C=CCC1C(c1cccc([N+](=O)[O-])c1)N2)N1CCCCC1 (stereo not given)	38%*
CN1C[C@@H](NC(=O)c2ccccn2)C[C@H]1c1nc(-c2ccncc2)no1	i
CCOc1ccccc1N=Cc1c(O)n(-c2ccccc2C)c(=O)c2ccccc12	i
COc1cccc(C2=Nn3c(nnc3-c3ccccc3)SC2)c1	i
CC(C)(C)S(=O)(=O)c1ccccc1C=O	i
N#Cc1cc([N+](=O)[O-])cnc1Sc1ccccc1	32%*
CCOc1cccc(C(=O)Nc2ccc(C)cc2[N+](=O)[O-])c1	i
Cc1ccn(-c2ccc(C(=O)NC3CCCCC3)o2)n1	i
CC(C)(C)c1cc(CCO)cc(C(C)(C)C)c1O	i
